Laboratory results reported in PubChem BioAssay AID488922 (Johns Hopkins Ion Channel Center, 2010).
About 3,800 (1.2%) of roughly 310,000 compounds were called active.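 Rule for the calls: active = ratio B-score over 3 SD below the library mean, with starting fluorescence within 5 SD of its mean; inactive = the rest, inconclusive results apart.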 Only a selection was taken, and actives are over-represented in it overall.

These compounds were tested against Potassium channel subfamily K member 9 (Homo sapiens) (UniProt Q9NPC2) (assay: KCNK9 potassium channel inhibitors, primary screen, HEK293 cells, thallium flux (AID 488922;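 for B-score: negative B-score means less thallium flux so channel inhibition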)). Settings: HEK293 KCNK9, FluxOR thallium flux fluorescence, at 10 µM; active compounds read low.
Sequence of Potassium channel subfamily K member 9 (Homo sapiens) (Q9NPC2 whole entry, looked up): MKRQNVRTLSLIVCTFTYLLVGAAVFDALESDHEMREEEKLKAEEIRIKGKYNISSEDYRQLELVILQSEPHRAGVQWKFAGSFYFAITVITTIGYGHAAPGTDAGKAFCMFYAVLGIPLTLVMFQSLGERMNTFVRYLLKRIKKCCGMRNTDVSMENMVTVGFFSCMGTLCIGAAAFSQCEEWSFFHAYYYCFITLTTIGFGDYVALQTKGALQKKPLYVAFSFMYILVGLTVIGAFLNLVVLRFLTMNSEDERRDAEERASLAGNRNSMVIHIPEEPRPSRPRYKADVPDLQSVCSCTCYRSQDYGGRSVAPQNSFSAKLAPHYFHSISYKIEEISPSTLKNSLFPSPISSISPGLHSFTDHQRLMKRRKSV

SMILES	B-score
CN(CC(=O)Nc1cccc(F)c1)C(=O)C1=COCCO1	inactive
COCCCn1c(SCC(=O)Nc2oc(C)c3c(C)n[nH]c(=O)c23)nc2sc3c(c2c1=O)CCC3	inactive
O=C(/C=C/NNC(=O)c1cccc(Br)c1)c1ccccc1	-12.9 (active)
COc1ccc(NC(=O)C(=O)NCC(=O)Nc2cccc(C(F)(F)F)c2)cc1	inactive
COc1ccc(C)cc1NC(=O)C(Sc1ccccc1)c1ccccc1 (stereo unspecified)	-8.19 (active)
COc1ccc(Nc2ncnc3sc(C)cc23)cc1	inactive
Cn1nc(C(F)(F)F)c(C(=O)Nc2cccc(C(F)(F)F)c2)c1SCc1ccc(Cl)cc1	-7.25 (active)
CCOC(=O)c1cc(C(=O)Nc2ccc(S(=O)(=O)Nc3ccc(OC)cc3)cc2)nn1C	inactive
c1ccc(C2=Nc3cccc4cccc(c34)N2)cc1	inactive
COc1ccc(C(=O)CSc2nc(C)cc(C)n2)cc1[N+](=O)[O-]	inactive
Cc1ccc(C(=O)Nc2ccc(C)c(S(=O)(=O)N(C)C)c2)s1	inactive
CCOC(=O)C1=C(C)N=C2c3ccccc3C(=O)C2C1c1ccc(Br)cc1 (stereo unspecified)	inactive
CCCCCCCC(=O)NC(Nc1ccccc1OC)C(Cl)(Cl)Cl (stereo unspecified)	inactive
COc1cc(C(=O)NCC2(c3ccccc3)CCCC2)ccc1OC(C)C	inactive
O=C(CCc1nnc2ccc(NCc3ccccc3Cl)nn12)NCC1CCN(C2CCCC2)C1 (stereo unspecified)	inactive
O=C(CCl)N(Cc1cccc([N+](=O)[O-])c1)c1cccc(Cl)c1	inactive
O=C(COC(=O)c1ccccc1)Nc1ccccc1Sc1ccccc1	-9.75 (active)
COc1cccc(COc2ccc(N(C)S(=O)(=O)c3ccccc3)cc2)c1	-14.1 (active)
CC(C)(C)c1ccc(C(=O)NCc2ccco2)cc1	inactive
CNC(=S)N/N=C/c1cn(Cc2ccc(C)cc2)c2ccccc12	inactive
O=C(c1ccc(Br)o1)N1CCN(CCOc2ccccc2)CC1	inactive
CC(C)(C)n1nnnc1C(c1cccs1)N(Cc1cccnc1)CC1CCCO1 (stereo unspecified)	inactive
Cc1ccc(CCNC(=O)C2CCN(S(=O)(=O)N3CCCC3)CC2)cc1	inactive
COc1ccc(OCC(=O)Nc2ccc(NC(=O)c3ccco3)c(C)c2)cc1	inactive
COc1ccccc1/C=C/C(=O)NC1CC2CCC1C2 (stereo unspecified)	inactive
COc1ccc([N+](=O)[O-])cc1-c1nc2ccccc2nc1-c1ccccc1	-9.17 (active)

SMILES	B-score
CCOc1ccc(NC(=O)N(CCC(C)C)C(C)c2ccco2)cc1 (stereo unspecified)	-7.13 (active)
COc1ccc(OC)c(C(=O)c2coc3ccc(O)c(CN4CCOCC4)c23)c1	inactive
Fc1ccccc1C(c1nnnn1Cc1ccc2c(c1)OCO2)N1CCN(Cc2ccccc2)CC1 (stereo unspecified)	inactive
O=C(Nc1ccc2c(c1)OCO2)c1sc2cc(Cl)ccc2c1Cl	inactive
O=C(OCCN1CCOCC1)C1(c2ccccc2)CCCCC1	inactive
Cc1cc(C)cc(NC(=O)C2CCCN(S(=O)(=O)c3ccc4[nH]c(=O)ccc4c3)C2)c1 (stereo unspecified)	inactive
O=c1[nH]c(/C=C/c2cccc(Br)c2)nc2ccccc12	inactive
O=C(Cc1ccc2c(c1)CCCC2)Nc1ccccc1Cl	inactive
CC(Sc1nnnn1C)C(=O)NC(=O)NC1CCCCC1 (stereo unspecified)	inactive
O=C(/C=C/c1ccc(N2CCOCC2)cc1)c1ccccc1	inactive
O=C(NC1CCC(O)CC1)c1ccccc1OCc1ccc(F)cc1 (stereo unspecified)	inactive
C=C(Br)CN1CCN(CC(=C)Br)CC1	inactive
O=C(Nc1ccc(O)cc1)c1ccc(NC(=O)c2ccco2)cc1	inactive
COc1ccccc1CC(=O)NCCc1c[nH]c2ccccc12	inactive
CC(=O)Nc1ccc(SCC(=O)Nc2ccccc2Oc2ccccc2)cc1	inactive
CCN(CC)C(=O)CC1(c2ccccc2OC)CCOC(C(C)C)C1 (stereo unspecified)	-8.7 (active)
Cn1nc(-c2ccccc2)c(CSc2cccc(Cl)c2)c1Cl	-8.39 (active)
CC(C)(C)c1ccc(CN2C(=O)c3ccccc3S2(=O)=O)cc1	inactive
COc1ccc(-c2[nH]ncc2/C=N/NC(=O)c2cc(Br)ccc2O)c(OC)c1	inactive
COc1ccc(C)cc1NC(=O)CNCc1cccs1	inactive
Cn1c(C(=O)OC(C(=O)NC2CCCCC2)c2ccccn2)cc2sccc21 (stereo unspecified)	inactive
CCCN1C(=O)C(Cc2nc3ccccc3c(=O)n2-c2ccccc2)c2cc(C)ccc21 (stereo unspecified)	-9.54 (active)
Cc1ccc(CSCC(=O)N(C)CC(=O)Nc2ccc(C)cc2)cc1	inactive
CCN(CC(=O)NCC(=O)Nc1cccc(C)c1C)Cc1ccccc1	inactive
CCSc1nnc(-c2cc3c(s2)-c2ccccc2CC3)o1	inactive
